In PubChem BioAssay (EPA / NIEHS):
Active and inactive are the calls of the source. How the source made its calls: active means hit-call score of the fitted dose curve at least 0.9, where 1 is the maximum; inactive means score below 0.9.

Legend:
[1] = read-out: Macrophage colony-stimulating factor (MCSF), CSF1 (gene 1435); test: BSK_hDFCGF_MCSF: BioMAP Diversity Plus: hDFCGF Assay for Macrophage colony-stimulating factor (MCSF) Biomarker Activity (AID 2283060); settings: primary human foreskin fibroblasts; actives raise or lower the signal
Summary of the method: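 ELISA read-out of M-CSF in human dermal foreskin fibroblast cultures, 24 h after chemical dosing; gain or loss of signal fitted bidirectionally relative to DMSO baseline.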

[2] = BSK_hDFCGF_SRB: Viability Assessment in the BioMAP Diversity Plus: hDFCGF Assay (AID 2283061); settings: primary human foreskin fibroblasts;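 further: cells exposed to compound for 24 h before the read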
Summary of the method: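 Primary human foreskin fibroblasts; 24 h post-dose; fixed 10% TCA, stained 0.1% SRB, A560 read; total protein as overt cytotoxicity measure; curves fit bidirectionally vs DMSO control.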

[3] = read-out: TIMP metallopeptidase inhibitor 1 (TIMP1), TIMP1 (gene 7076); test: BSK_hDFCGF_TIMP1: BioMAP Diversity Plus: hDFCGF Assay for TIMP metallopeptidase inhibitor 1 (TIMP1) Biomarker Activity (AID 2283062); settings: primary human foreskin fibroblasts; actives raise or lower the signal
Summary of the method: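 ELISA readout of TIMP-1 from human dermal foreskin fibroblast cultures 24 h post-dosing. Curves were fitted in both directions against DMSO baseline, with SRB total-protein staining in parallel cultures as a cytotoxicity check.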

[4] = read-out: Monokine induced gamma interferon (MIG), CXCL9 (gene 4283); test: BSK_hDFCGF_MIG: BioMAP Diversity Plus: hDFCGF Assay for Monokine induced gamma interferon (MIG) Biomarker Activity (AID 2283063); settings: primary human foreskin fibroblasts; actives raise or lower the signal
Summary of the method: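 Fibroblasts (human foreskin, primary) dosed, 24 h, MIG by ELISA; fit bidirectional vs DMSO.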

[5] = read-out: Matrix Metallopeptidase 1 (MMP1), MMP1 (gene 4312); test: BSK_hDFCGF_MMP1: BioMAP Diversity Plus: hDFCGF Assay for Matrix Metallopeptidase 1 (MMP1) Biomarker Activity (AID 2283064); settings: primary human foreskin fibroblasts; actives raise or lower the signal
Summary of the method: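 MMP1 levels quantified by ELISA 24 h after dosing human dermal fibroblast cultures, with parallel SRB total-protein staining for overt cytotoxicity. Data fitted in both directions against DMSO baseline.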

[6] = read-out: Vascular cell adhesion molecule 1 (VCAM1), VCAM1 (gene 7412); test: BSK_hDFCGF_VCAM1: BioMAP Diversity Plus: hDFCGF Assay for Vascular cell adhesion molecule 1 (VCAM1) Biomarker Activity (AID 2283065); settings: primary human foreskin fibroblasts; actives raise or lower the signal;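 on AC50: VCAM-1 protein level quantified by ELISA after 24 h chemical exposure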
Summary of the method: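 ELISA read-out of VCAM-1 on human skin fibroblasts, 24 h post-dose; gain or loss of signal fitted bidirectionally against DMSO baseline.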

[7] = read-out: Intercellular Adhesion Molecule 1 (ICAM1), ICAM1 (gene 3383); test: BSK_KF3CT_ICAM1: BioMAP Diversity Plus: KF3CT Assay for Intercellular Adhesion Molecule 1 (ICAM1) Biomarker Activity (AID 2283067); settings: primary human keratinocytes with fibroblasts; actives raise or lower the signal
Summary of the method: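 ELISA readout of ICAM-1; KF3CT human skin co-culture (keratinocytes + foreskin fibroblasts), 24 h post-dose; gain/loss fit vs DMSO baseline.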

[8] = read-out: Interferon-gamma inducible Protein 10 (IP10), CXCL10 (gene 3627); test: BSK_KF3CT_IP10: BioMAP Diversity Plus: KF3CT Assay for Interferon-gamma inducible Protein 10 (IP10) Biomarker Activity (AID 2283068); settings: primary human keratinocytes with fibroblasts; actives raise or lower the signal
Summary of the method: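 Signal is secreted/surface IP-10 by ELISA in a human primary skin co-culture of keratinocytes and foreskin fibroblasts, taken 24 h post-dosing; DMSO served as negative control.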

[9] = BSK_KF3CT_SRB: Viability Assessment in the BioMAP Diversity Plus: KF3CT Assay (AID 2283069); settings: primary human keratinocytes with fibroblasts;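 further: read 24 h after compound addition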
Summary of the method: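 Cytotoxicity was gauged by SRB staining (0.1% SRB, 10% TCA fixation, 560 nm) of parallel cultures at 24 h. The cells were primary human skin keratinocytes co-cultured with fibroblasts, and activity was fitted in both directions against DMSO.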

[10] = read-out: Interleukin-1 alpha (IL1a), IL1A (gene 3552); test: BSK_KF3CT_IL1a: BioMAP Diversity Plus: KF3CT Assay for Interleukin-1 alpha (IL1a) Biomarker Activity (AID 2283070); settings: primary human keratinocytes with fibroblasts; actives raise or lower the signal
Summary of the method: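 IL-1a was detected by ELISA 24 h after chemical treatment of a co-culture of human skin keratinocytes and foreskin fibroblasts. Gain or loss of signal was fitted against the DMSO baseline.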

[11] = read-out: TIMP metallopeptidase inhibitor 2 (TIMP2), TIMP2 (gene 7077); test: BSK_KF3CT_TIMP2: BioMAP Diversity Plus: KF3CT Assay for TIMP metallopeptidase inhibitor 2 (TIMP2) Biomarker Activity (AID 2283071); settings: primary human keratinocytes with fibroblasts; actives raise or lower the signal
Summary of the method: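 TIMP-2 measured by ELISA at 24 h in human keratinocyte/fibroblast primary co-cultures exposed to chemicals. Both increases and decreases were fitted against DMSO. Parallel cultures were stained with SRB for total protein as an overt-cytotoxicity check.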

[12] = read-out: Transforming growth factor beta 1 (TGFb1), TGFB1 (gene 7040); test: BSK_KF3CT_TGFb1: BioMAP Diversity Plus: KF3CT Assay for Transforming growth factor beta 1 (TGFb1) Biomarker Activity (AID 2283072); settings: primary human keratinocytes with fibroblasts; actives raise or lower the signal
Summary of the method: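 ELISA quantifies TGF-b1 at 24 h post-dose in a primary human skin co-culture of keratinocytes and fibroblasts, with gain or loss judged against DMSO. Parallel SRB total-protein staining flags overt cytotoxicity.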

[13] = read-out: urokinase plasminogen activator (uPA), PLAU (gene 5328); test: BSK_KF3CT_uPA: BioMAP Diversity Plus: KF3CT Assay for urokinase plasminogen activator (uPA) Biomarker Activity (AID 2283075); settings: primary human keratinocytes with fibroblasts; actives raise or lower the signal
Summary of the method: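 ELISA read-out of uPA 24 h after dosing human skin keratinocytes co-cultured with foreskin fibroblasts. Signal change fitted both ways relative to DMSO; sulforhodamine B on parallel cultures marks overt cytotoxicity.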

CD40, CD40 (gene 958) = test: BSK_LPS_CD40: BioMAP Diversity Plus: LPS Assay for CD40 Biomarker Activity (AID 2283076); settings: primary human HUVEC with PBMC; actives raise or lower the signal
Summary of the method: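 ELISA readout of CD40 in HUVEC/PBMC co-culture (BSK_LPS system), 24 h post-dosing; bidirectional curve fit, DMSO baseline; parallel SRB total-protein staining for cytotoxicity.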

[14] = read-out: E-selectin (Homo sapiens) (UniProt P16581); test: BSK_LPS_Eselectin: BioMAP Diversity Plus: LPS Assay for Eselectin Biomarker Activity (AID 2283077); settings: primary human HUVEC with PBMC; actives raise or lower the signal
Summary of the method: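 ELISA readout of E-selectin, 24 h post-dose, HUVEC + PBMC co-culture (LPS system). Gain or loss of signal vs DMSO baseline, bidirectional fit.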

[15] = read-out: Interleukin-8 (IL8), CXCL8 (gene 3576); test: BSK_LPS_IL8: BioMAP Diversity Plus: LPS Assay for Interleukin-8 (IL8) Biomarker Activity (AID 2283078); settings: primary human HUVEC with PBMC; actives raise or lower the signal
Summary of the method: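 HUVEC + PBMC co-culture, LPS-activated; test chemicals dosed, IL-8 read by ELISA at 24 h. Bidirectional curve fit vs DMSO baseline (gain or loss of signal).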

[16] = read-out: Plasminogen activator inhibitor-1 (PAI1), SERPINE1 (gene 5054); test: BSK_hDFCGF_PAI1: BioMAP Diversity Plus: hDFCGF Assay for Plasminogen activator inhibitor-1 (PAI1) Biomarker Activity (AID 2283066); settings: primary human foreskin fibroblasts; actives raise or lower the signal
Summary of the method: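 PAI-1 levels in human dermal foreskin fibroblasts were quantified by ELISA 24 h after dosing, with gain or loss analysed against DMSO. Overt cytotoxicity was checked by sulforhodamine B total-protein staining in parallel cultures.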

[17] = read-out: C-C motif chemokine 2 (Homo sapiens) (UniProt P13500); test: BSK_KF3CT_MCP1: BioMAP Diversity Plus: KF3CT Assay for Monocyte Chemoattractant Protein 1 (MCP1/CCL2) Biomarker Activity (AID 2283073); settings: primary human keratinocytes with fibroblasts; actives raise or lower the signal
Summary of the method: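 KF3CT skin co-culture (keratinocytes/foreskin fibroblasts), 24 h post-dose; MCP-1 by ELISA; gain/loss of signal fit bidirectionally vs DMSO baseline.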

[18] = read-out: Matrix Metallopeptidase 9 (MMP9), MMP9 (gene 4318); test: BSK_KF3CT_MMP9: BioMAP Diversity Plus: KF3CT Assay for Matrix Metallopeptidase 9 (MMP9) Biomarker Activity (AID 2283074); settings: primary human keratinocytes with fibroblasts; actives raise or lower the signal
Summary of the method: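 MMP-9 quantified by ELISA after 24 h chemical treatment of primary human skin keratinocyte/fibroblast co-cultures; gain or loss fitted against DMSO, with parallel SRB staining (0.1% SRB, 560 nm) for overt cytotoxicity.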

Measured: AC50

Sequence of E-selectin (Homo sapiens) (P16581 whole entry, looked up): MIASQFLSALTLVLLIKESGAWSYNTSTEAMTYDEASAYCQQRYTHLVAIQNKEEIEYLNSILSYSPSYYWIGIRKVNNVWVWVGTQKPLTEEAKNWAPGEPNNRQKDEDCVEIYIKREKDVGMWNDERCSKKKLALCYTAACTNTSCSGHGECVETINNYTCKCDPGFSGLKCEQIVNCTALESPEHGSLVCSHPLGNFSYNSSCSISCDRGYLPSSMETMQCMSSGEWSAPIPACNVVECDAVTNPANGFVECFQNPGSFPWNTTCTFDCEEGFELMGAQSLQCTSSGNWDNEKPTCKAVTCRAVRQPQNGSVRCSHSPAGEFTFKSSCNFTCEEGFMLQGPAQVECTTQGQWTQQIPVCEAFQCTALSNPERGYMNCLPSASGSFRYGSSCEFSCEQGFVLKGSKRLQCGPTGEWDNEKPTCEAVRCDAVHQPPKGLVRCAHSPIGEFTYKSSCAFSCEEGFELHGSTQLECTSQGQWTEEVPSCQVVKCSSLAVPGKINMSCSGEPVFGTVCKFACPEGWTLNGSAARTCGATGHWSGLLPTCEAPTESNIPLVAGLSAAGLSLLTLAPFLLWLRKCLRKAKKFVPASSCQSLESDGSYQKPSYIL

O=[N+]([O-])c1ccccc1
not listed: [16] | [17] | [18]
inactive: all other assays above

CCOP(=S)(OCC)SCSCC
not listed: [7] | [14]
inactive: all other assays above

CCOP(=S)(OCC)SCS(=O)(=O)CC
not listed: [7] | [8] | [14]
inactive: all other assays above

CCOC(=O)c1ccccc1C(=O)OCC
not listed: [8] | [14] | [18]
inactive: all other assays above

CC(Cc1ccc(OCC(=O)O)cc1)NCC(O)c1csc(C(F)(F)F)n1 (centres undefined)
not listed: [7] | [16]
inactive: all other assays above

CCCCC(CC)COP(=O)(Oc1ccccc1)Oc1ccccc1 (centres undefined)
active: [1] 6.1 µM | [2] 4.47 µM | [3] 5.46 µM | [4] 11 µM | [5] 6.33 µM | [6] 1.69 µM | [16] 6.48 µM | [9] 20 µM | [10] 5.46 µM | [11] 6.54 µM | [12] 5.46 µM | [13] 4.9 µM | CD40, CD40 (gene 958) 13.5 µM | [15] 20 µM
inactive: [17]

CC(C)(C)c1ccccc1OP(=O)(Oc1ccccc1)Oc1ccccc1
active: [1] 20 µM | [2] 25 µM | [3] 20 µM | [6] 20 µM | [10] 20 µM | [11] 20 µM | CD40, CD40 (gene 958) 25.3 µM | [15] 20 µM
inactive: [4] | [5] | [16] | [7] | [9] | [12] | [17] | [13]

Cc1c([N+](=O)[O-])cc2c(c1[N+](=O)[O-])C(C)(C)CC2(C)C
active: [1] 3.02 µM | [12] 3.06 µM | CD40, CD40 (gene 958) 0.807 µM
not listed: [7] | [16] | [18]
inactive: all other assays above
